An excerpt weighted towards active compounds, which were near 6.9% of everything screened.
Cy5 interf NS3h = counter-screen for HCV NS3 helicase inhibitors: fluorescence interference | Cy5-dT15 DNA with NS3h; actives lie on both sides; signal over control mean, under 1 quenches | fluorescence interference ratio at 100 µM | 6% of 16,000 active | AID 720488;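 active = compound fluorescence over control fluorescence at most 0.8, a quencher, or at least a set upper limit, an enhancer; inactive = ratio between 0.8 and the set upper limit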
HCV NS3h FP = hepatitis C NS3 helicase inhibition, primary screen; NS3h Cy5-dT15 DNA binding, fluorescence polarization; inhibition, % at 100 µM; 1.6% of 16,000 active; AID 687043;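 active = inhibition above the average over every tested compound plus 3 SD, cut at about 40% in these data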
Hits are given with their value; - = inactive.

SMILES | Cy5 interf NS3h | HCV NS3h FP
CCOc1cccc(C(=O)Nc2ccc3nn(-c4ccc(F)cc4)nc3c2)c1 | - | -
O=C1c2c(Cl)c(Cl)c(Cl)c(Cl)c2C(=O)N1c1ncccn1 | 0.65 | -
CCOc1cc(-c2ccc(O)cc2)cc(=O)c2c(C)oc(C)c12 | - | -
Cc1nc(-c2ccccc2)c2c(=O)cc[nH]c2n1 | - | -
O=C(Nc1ccc(F)cc1)c1ccc([N+](=O)[O-])cc1 | - | -
O=[N+]([O-])c1cccc(S(=O)(=O)NCc2ccccc2Cl)c1 | - | -
CCOc1ccc(NC(=O)/C(=C\c2ccco2)NC(=O)c2ccc(C)cc2)cc1 | - | -
O=[N+]([O-])c1ccc(Oc2ccc(S(=O)(=O)Nc3ccccn3)cc2)cc1 | - | -
Cc1ccc(-c2nnc(SCC(=O)OC(C)C)o2)cc1 | - | -
COc1cc(/C=N/n2nnnc2N)ccc1OCc1ccc(F)cc1 | 0.77 | -
CCC1=NN2C(=N)/C(=C/c3ccc4c(c3)OCO4)C(=O)N=C2S1 | - | -
COC(=O)C1=C(C)N(c2ccc(C)cc2)/C(=C\c2ccc(OCC(N)=O)cc2)C1=O | - | -
CC(=O)N1c2ccccc2CC(N2CCCCC2)c2ccccc21 (stereo not given) | 0.76 | -
O=C(CSCC(=O)Nc1ccc([N+](=O)[O-])cc1)Nc1ccccc1 | 0.62 | -
Cc1cc(NC(=O)c2ccc(Cl)cc2)ccc1-c1cc2ccccc2oc1=O | 0.66 | -
CCc1ccccc1NC(=O)CC1S/C(=N/N=C(C)\C=C\c2ccc(OC)cc2)NC1=O (stereo not given) | 1.2 | -
COc1ccc(OC)c(NC(=O)/C(=C/c2ccccc2)c2ccccc2)c1 | 0.607 | -
O=C1/C(=C\c2cccc(C(F)(F)F)c2)SC(=S)N1c1cccc(Cl)c1 | - | -
Cc1ccc(/C=C2N=C(/C=C/c3ccccc3)OC/2=O)s1 | - | -
COc1ccc(CNC(=O)c2ccc([N+](=O)[O-])cc2)cc1 | - | -
O=C(Nc1c(C(=O)N2CCN(Cc3ccccc3)CC2)cnn1-c1ccccc1)c1cccc(F)c1 | 1.3 | -
C=CCNC(=O)/C(=C/c1cn(-c2ccccc2)nc1-c1cccc([N+](=O)[O-])c1)NC(=O)c1ccccc1 | - | -
CN1C(=O)/C(=C\c2ccsc2)SC1=S | 0.69 | -
CCOC(=O)c1c(-c2ccc(OC)cc2)csc1NC(=O)c1cccc([N+](=O)[O-])c1 | 0.745 | -
CCOC(=O)c1sc(NC(=O)c2ccc(Cl)cc2Cl)nc1C | 0.64 | -
SMILES | Cy5 interf NS3h | HCV NS3h FP
Cc1ccc(-c2cc(C(F)(F)F)n3ncc(C(=O)N4CCN(c5ccc(F)cc5)CC4)c3n2)cc1 | 0.61 | -
CNCCOc1cc(C)nc(-c2ccccc2)n1 | - | -
CCC(=O)Nc1sc2c(c1C(=O)Nc1ccc(OC)cc1)CCC2 | - | -
CSc1nc(-c2ccccc2)nc2[nH]ccc(=O)c12 | 0.694 | -
O=C1NC(=S)N(c2ccc(Br)cc2)C(=O)/C1=C/c1ccc(O)c(Cl)c1 | - | -
Cc1ccc(/C=C(\C#N)c2nc3ccccc3s2)cc1 | - | -
Cc1nc(-c2ccccc2)nc2[nH]ccc(=O)c12 | 0.796 | -
NC(=O)COc1ccc(/C=c2/sc3n(c2=O)CCCN=3)cc1 | 1.2 | -
Nc1cc[n+](CC(=O)c2ccccc2)cc1 | 0.77 | -
Cc1ccc(N2C(=O)CC(N3CCSCC3)C2=O)cc1 (stereo not given) | - | -
COc1ccc(N2C(=O)NC(=O)/C(=C/c3ccc(OCCOc4ccc(C)cc4)c(OC)c3)C2=O)cc1 | - | -
O=C(Nc1ccc(NC(=O)c2ccc3ccccc3c2)cc1)c1ccccc1 | - | -
O=C(Nc1nc2ccccc2n1Cc1ccc(Cl)cc1)c1ccccc1 | 0.735 | -
Cc1cccc(/C=C2/SC(=S)N(C)C2=O)c1 | 0.68 | -
CCc1c(C#N)c(N)nc2sc(C(=O)c3cccs3)c(N)c12 | - | -
O=C(O)C(C(=O)O)C1c2ccccc2Oc2ccccc21 | - | -
COC(=O)c1nnn(-c2cc3nccnc3cc2F)c1C(=O)OC | 0.717 | -
O=C(/C=C/c1cccc([N+](=O)[O-])c1)Nc1ccc2oc(-c3ccccc3F)nc2c1 | 0.775 | -
O=C(Nc1ccc(Oc2ccccc2)cc1)c1ccc([N+](=O)[O-])cc1 | - | -
O=C(c1cccc(Cl)c1Cl)N1CCN(c2ccc([N+](=O)[O-])cc2)CC1 | - | -
Cc1ccc(C(=O)N/C(=C\c2cccc([N+](=O)[O-])c2)C(=O)Nc2ccc(C)cc2C)cc1 | 1.3 | -
O=C(Cc1ccccc1)Nc1ccc2nn(-c3ccc(Cl)cc3)nc2c1 | - | -
CCOC(=O)c1cnn2c(C(F)(F)F)cc(-c3ccco3)nc12 | - | -
Cc1ccc2nc(NC(=S)NC(=O)c3ccc(Cl)cc3)sc2c1 | - | -
Cc1ccccc1N1C(=O)CSC1c1ccc([N+](=O)[O-])cc1 (stereo not given) | - | -
SMILES | Cy5 interf NS3h | HCV NS3h FP
CCOc1ccccc1N1C(=O)NC(=O)/C(=C/C=C/c2ccco2)C1=O | - | 43
Cc1ccccc1OCC(=O)Nc1ccc(NC(=O)c2ccco2)cc1 | - | -
O=C(Nc1cc(Cl)cc(Cl)c1)C(c1ccccc1)c1ccccc1 | - | -
CCc1ccc(NC(Nc2ccc(CC)cc2)=C(S(=O)(=O)CC)S(=O)(=O)CC)cc1 | - | -
CCOc1cc(C=C2C(=O)NC(=O)NC2=O)ccc1OCCOc1ccccc1C | - | -
O=C(O)COc1ccc(N2C(=O)c3c(Cl)c(Cl)c(Cl)c(Cl)c3C2=O)cc1 | - | -
COCCNC(=O)c1cc2nc(-c3ccccc3)cc(-c3ccccc3)n2n1 | - | -
COCCOC(=O)c1ccc(NC(=O)COc2ccc3c(C)cc(=O)oc3c2)cc1 | - | -
COc1ccc(NC(=O)CN(c2cc(Cl)cc(Cl)c2)S(C)(=O)=O)cc1OC | - | -
CCOc1ccc(C(=O)Nc2ccc(-c3cc4ccccc4oc3=O)c(C)c2)cc1Cl | - | -
Cc1ccc(CSCCNC(=O)CN(c2cccc([N+](=O)[O-])c2)S(=O)(=O)c2ccccc2)cc1 | - | -
O=C(Nc1ccc2c(c1)OCO2)c1cnn2c1NC(c1cccs1)CC2C(F)(F)F (stereo not given) | - | -
Cc1ccccc1NC(=O)c1c(NC(=O)C(Cl)(Cl)Cl)sc2c1CCC2 | 0.68 | -
CCOC(=O)CCc1c(C)nc2c(C)c(-c3ccccc3)[nH]n2c1=O | 1.2 | -
O=[N+]([O-])c1ccc(C=Nc2ccc(Oc3ccccc3)cc2)s1 | - | -
O=C(CSc1ncc(-c2ccccc2)[nH]1)Nc1ccc(F)cc1 | 0.78 | -
O=C(Nc1cccc(Cl)c1)Nc1nnc(-c2ccc(Cl)cc2Cl)s1 | 0.75 | -
O=C(Nc1ccc(NC(=O)c2ccc(-c3cccc(Cl)c3)o2)cc1)c1ccco1 | - | -
O=C(Sc1nnc(-c2cccc(Br)c2)o1)c1ccc([N+](=O)[O-])cc1 | - | -
CCn1c(C)nc2c(Cl)c(O)ccc21 | - | -
COc1ccc(C2CC(c3ccc(C)cc3)=NN2C(C)=O)cc1OC (stereo not given) | - | -
CCOC(=O)c1ccccc1N(C(=O)C(F)(F)F)C1C=CS(=O)(=O)C1 (stereo not given) | - | -
COc1cc(/C=N\n2nnnc2N)ccc1OCc1c(C)no[n+]1[O-] | - | -
O=C(COc1ccccc1Cl)NNC(=O)c1ccccc1I | - | -

Screening data as filed in PubChem.
